Bioassay records deposited in PubChem by National Center for Advancing Translational Sciences (NCATS).
Sampled rows, rich in hits. Any-hit rate of the full collection: about 22%.
Pf growth 48h: P. falciparum growth inhibition at 48 hours (one generation); P. falciparum luciferase growth in erythrocytes, 48 h; Potency, µM (titrated, usually from 28.7 µM), usual class: inhibitors; hit rate 5.9% among 310,000; AID 504832
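Firefly luciferase activity from engineered P. falciparum reports growth; inhibitors lower the luminescent signal. Cultures contained 2% hematocrit erythrocytes at 0.1% final parasitemia.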
LmPK inh: blocks Leishmania mexicana pyruvate kinase activity; Q27686; purified LmPK, Kinase-Glo ATP luminescence, 1 h; Potency, µM (highest dose often 57.5 µM), actives largely listed as inhibitors; hit rate 0.37% among 290,000
Target sequence (Q27686 whole entry, looked up): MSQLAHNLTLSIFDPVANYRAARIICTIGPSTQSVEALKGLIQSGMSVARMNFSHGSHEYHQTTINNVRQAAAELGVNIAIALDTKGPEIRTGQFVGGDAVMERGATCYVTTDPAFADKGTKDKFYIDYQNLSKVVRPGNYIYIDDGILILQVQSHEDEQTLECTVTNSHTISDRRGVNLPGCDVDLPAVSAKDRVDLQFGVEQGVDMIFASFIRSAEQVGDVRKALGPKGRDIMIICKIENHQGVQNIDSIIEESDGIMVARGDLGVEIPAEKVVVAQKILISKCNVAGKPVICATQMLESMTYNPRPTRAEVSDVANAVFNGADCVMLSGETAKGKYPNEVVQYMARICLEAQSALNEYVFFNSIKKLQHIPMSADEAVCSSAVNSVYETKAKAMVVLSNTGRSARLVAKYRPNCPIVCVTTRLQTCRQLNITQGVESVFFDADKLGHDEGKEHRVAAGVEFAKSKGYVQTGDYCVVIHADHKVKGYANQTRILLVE
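0.1 nM LmPK, 0.5 mM PEP, 0.1 mM ADP; 50 mM imidazole pH 7.2, 7 mM MgCl2, 50 mM KCl; 1 h RT. Kinase-Glo luminescence readout, normalized to no-enzyme (full inhibition) and uninhibited wells.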
Pf growth 96h: P. falciparum growth inhibition at 96 hours | P. falciparum luciferase reporter growth, 96 h | Potency, µM (top dose mostly 28.7 µM), most hits filed as inhibitors | hit rate 6.9% among 320,000
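Plates of compound plus infected erythrocytes (2% hematocrit, 0.05% parasitemia final) incubate 96 hours, 37 C, 5% CO2. Detection reagent added; reduced luminescence from the parasites' luciferase reporter flags inhibition.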
Cycloheximide cs: affects cycloheximide protein synthesis inhibition readout, counter-screen; cell reporter, cycloheximide protein synthesis inhibition counterscreen; max response, %; hit rate 12% among 300,000; AID 2314; in the data active = max response mostly above about 13%, no sharp cut-off; inactive = mostly below about 14%; also: read at 38.3 µM for the half of the compounds with a filed dose
Shiga toxin inh: inhibitors of Shiga toxin in Vero cells; Vero cells, Shiga toxin protein synthesis inhibition reporter; inhibition, % at 38.7 µM; hit rate 9.2% among 290,000; AID 2315; in the data active = inhibition mostly above about 28%, no sharp cut-off; inactive = mostly below about 43%
A number is an active result; - = inactive; ? = inconclusive; . = no result shown; [ ] = dose if it differs, or a comment. Unless noted, calls follow the shape of the dose curve; as a rule, active = well fitted inhibition curve with a large enough effect; inconclusive = small, poorly fitted or top-dose-only effect, or another doubt; inactive = no such curve, though single readings can be large or run the other way.

SMILES | Pf growth 48h | LmPK inh | Pf growth 96h | Cycloheximide cs | Shiga toxin inh
CSCCC1NC2(C(=O)Nc3c(C)cc(Cl)cc32)[C@@H]2C(=O)N(C3CCCC3)C(=O)[C@H]12 (some centres undefined) | ? | - | ? | - | -
CC12CCC(C(=O)OC3CCCCC3)(OC1=O)C2(C)C (centres undefined) | - | - | 12µM | - | -
CC(C)(C)C(=O)N1CCN(c2ccc(NC(=O)c3ccc([N+](=O)[O-])o3)cc2)CC1 | ? | - | 7.38µM | 51.9 | 39.3
CC1=C(C#N)C(/C=N/OCc2ccc(F)cc2Cl)CC(=O)N1 (centres undefined) | - | - | - | - | -
O=C(CNS(=O)(=O)c1ccc(Br)s1)NCCc1ccc(Cl)cc1 | - | - | - | - | -
Cc1cc(S(=O)(=O)NC2CCCCC2)ccc1OCC(=O)NCc1ccccn1 | 13.1µM | - | ? | - | -
CN1CCN(S(=O)(=O)c2ccc(NC(=O)c3ccc(F)cc3Cl)cc2)CC1 | - | - | ? | - | -
CCc1c(C(=O)N/N=C/c2cccs2)nnn1-c1nonc1N | - | - | - | 23.2 | 45.1
Cc1cc(C(=O)NCC(c2ccco2)N(C)C)ccc1[N+](=O)[O-] (centres undefined) | - | - | - | 8.9 | -
COc1ccc(C(=O)N/N=C/c2sc3ccccc3c2O)cc1 | ? | - | ? | 40 | 116
COC(=O)c1ccc(Cn2cc(/C=C\[N+](=O)[O-])c3ccccc32)o1 | 4.7µM | - | ? | - | .
CCOC(=O)CN1CC23C=CC(O2)C(C(=O)Nc2ccc(C(C)=O)cc2)C3C1=O (centres undefined) | - | - | 12µM | - | -
CCOc1cc(/C=C(/NC(C)=O)C(=O)O)cc(Cl)c1OCc1cccc(Br)c1 | - | - | - | - | -
CCc1ccc(C(O)(C(C)C)C(CN2CCOCC2)c2ccccc2)cc1 (centres undefined) | 5.22µM | - | - | - | -
c1ccc(-c2c[n+]3c(n2-c2ccccc2)SCC3)cc1 | 1.7µM | - | 0.41µM | - | -
COc1ccc(C(=O)Nc2cccc(OC(=O)c3ccc(C)c(C)c3)c2)cc1 | - | - | - | 24 | 43
COc1ccc(-n2c(SCC(N)=O)nnc2-c2ccc(NS(=O)(=O)c3ccc(C)cc3)cc2)cc1 | . | - | 10µM | - | -
COc1ccc(NC(=O)N2CCc3nc(-c4ccccc4)c4c(c3C2)CO[C@@H](C)C4)cc1 | . | -[11.5 µM] | . | . | .
Cc1cccc(N2C(=O)CSC23CCCCC3)c1 | - | - | 1.5µM | - | -
Fc1cc(F)cc(NC(=S)NN2CCOCC2)c1 | - | - | ? | - | -
O=C(Nc1cc(Cl)ccc1N1CCOCC1)c1cccnc1 | - | - | - | - | -
CCCSc1cc(N2CCOCC2)nc(-c2ccccc2Cl)n1 | . | - | 11.7µM | - | -
CC(=O)Oc1ccc(C(=O)NC(C)CCc2ccccc2)cc1 (centres undefined) | - | - | - | - | -
CC(C)C1OC(c2cccc(NC(=O)c3cccs3)c2)OCC1(C)C (centres undefined) | 1.9µM | - | ? | - | -
Cc1sc(NC(=O)C2CCCO2)c(C(N)=O)c1C (centres undefined) | - | - | - | - | -
SMILES | Pf growth 48h | LmPK inh | Pf growth 96h | Cycloheximide cs | Shiga toxin inh
O=C(N/N=C\c1cn(-c2ccccc2)nc1-c1ccccc1)c1ccc(Br)o1 | 9.28µM | - | 4.15µM | 14.4 | 79.8
CCOc1ccc(C2C(C#N)=C(N)N3C(=C2C#N)Sc2ccccc23)cc1 (centres undefined) | ? | - | - | 26 | 65
CCN(Cc1ccc(O)cc1)CC1CCCN(CCc2cccc(F)c2)C1 (centres undefined) | 2.3µM | - | 12µM | - | .
O=C(CSc1nnnn1C1CCCC1)NCCc1ccccc1 | - | - | - | 23 | 49
C/C(N)=C(/C#N)C(=O)CSc1nnc(Nc2ccccc2)s1 | - | - | - | 42 | 139
COc1cc(NC(=O)CSc2nnc(NC(C)C)s2)cc(OC)c1OC | ? | - | - | - | -
Cc1cc(-n2c(C)cc(C(=O)COc3cc(F)ccc3[N+](=O)[O-])c2C)no1 | 9.3µM | . | ? | . | .
c1ccc(OCc2nnc(-c3ccccc3)o2)cc1 | - | - | - | 26 | 118
CC(C)N(Cc1ccccc1)C(=O)c1ccc2c(c1)OCO2 | - | - | - | - | -
COC(=O)c1ccc(CN(C)S(=O)(=O)c2cccs2)cc1 | - | - | - | 56 | 76
COc1ccc(C(=O)/C=C/Nc2ccc(S(=O)(=O)Nc3nc(C)cc(C)n3)cc2)c(OC)c1 | ? | - | ? | - | -
CC(=O)N1CCN(S(=O)(=O)c2ccc(Cl)cc2F)CC1 | ? | - | ? | - | -
N/C(=N\c1nc2ccccc2o1)NC(=O)c1ccc(Cl)cc1 | - | - | - | - | -
CC1CCN(S(=O)(=O)c2ccc(-c3nnc(SCc4cccnc4)o3)cc2)CC1 | . | - | . | - | -
CCN(CC(=O)Nc1cccc(F)c1)CC(=O)Nc1ccccc1OC | - | - | - | - | -
COc1cc(/C=N/NC(=O)c2ccccn2)ccc1OC(=O)c1cccs1 | - | - | ? | 36.5 | 66.8
COc1ccc(-n2c(C)cc(/C=C3\C(=N)N4N=C(CC(=O)N5CCOCC5)SC4=NC3=O)c2C)c(OC)c1 | ? | - | ? | - | -
CCc1ccc2c(Cl)c(C(=O)N/N=C/c3c[nH]c4ccccc34)sc2c1 | - | - | ? | 22 | -
CC(C)CCNC(=O)CCCCn1c(=O)[nH]c2ccsc2c1=O | - | - | - | - | -
CCc1ccc(NC(=O)[C@@H](NC(=O)[C@@H]2Cc3ccccc3CN2)C(C)CC)cc1 (some centres undefined) | 7.38µM | - | ? | 16.1 | -
COCCCNC(=O)c1ccc(Cn2c(=O)c3ccccc3n(CC(=O)NCCc3ccc(OC)c(OC)c3)c2=O)cc1 | ? | - | ? | - | -
Cc1nc(SCC(=O)Nc2ccc(F)cc2)c2oc3ccccc3c2n1 | - | - | . | - | -
Cc1ccc(-n2nc3c(c2NC(=O)c2ccc4c(c2)OCO4)CS(=O)C3)c(C)c1 (centres undefined) | - | . | - | . | .
OCCC1CN(CCCc2ccccc2)CCN1CCc1ccccc1 (centres undefined) | ? | - | 10µM | - | .
C/C(=N/NC(=O)c1cccc(C)c1)c1c(O)cc(C)oc1=O | - | - | - | 31 | 61
O=C(N/N=C/c1ccc2c(c1)OCO2)c1cc(-c2ccccc2Cl)nc2ccccc12 | ? | - | 10µM | - | -
O=C(CSc1nnc(CNC(=O)c2ccccc2)o1)NCC1CCCO1 (centres undefined) | - | - | - | - | -
Cc1cc(/C=N/NC(N)=O)c(C)n1-c1ccc(F)cc1 | - | - | - | - | -
CCOC(=O)Cn1nc(NC(=O)c2ccc(C(=O)OC)cc2)cc1C | - | - | - | 19 | -
